Screening data deposited in PubChem BioAssay by Broad Institute.
aSyn UTR act: Activators via SNCA 5'UTR binding, MLPCN; AID 1814; 7.1% of 300,000 active; alpha-synuclein 5'UTR reporter, activators screen; activity score, % (tested at 7.5 µM), hits read low; in the data active means activity score below about -60%
Large screens that a line does not name were inactive. These entries were drawn from the full list.

CCOc1ccc(NC(=S)NCc2nc3ccccc3[nH]2)cc1	aSyn UTR act -69
CCc1ccc(S(=O)(=O)Nc2cc3c(cc2C)n(C)c(=O)n3C)cc1	aSyn UTR act -92
Cc1nn(Cc2ccc(Cl)cc2)c(C)c1NC(=O)c1cc(-c2ccc3c(c2)OCO3)on1	none
Cc1ccc(Nc2c(-c3ccco3)nc3ccccn23)cc1	aSyn UTR act -83
COc1ccc(-c2csc(NC(=O)C3CCCO3)n2)cc1 (configuration not stated)	aSyn UTR act -102.4
CC(=O)CSc1ncnc2c1oc1ccccc12	aSyn UTR act -64.6
N=c1c2c(-c3ccccc3)c(-c3ccccc3)n(Cc3ccccc3)c2ncn1CCO	none
Cc1c(-c2ccc(Br)cc2)nc2ccccn12	aSyn UTR act -180.6
CCCCCc1nnc(NC(=O)C2CCCO2)s1 (configuration not stated)	aSyn UTR act -90
Cc1ccc(C)c(Cn2c(O)c(N=NC(=S)Nc3ccccc3F)c3ccccc32)c1	none
O=C(c1ccc(S(=O)(=O)c2cccc(Cl)c2)c([N+](=O)[O-])c1)N1CCN(c2ccccn2)CC1	aSyn UTR act -62
FC(F)Sc1ccc(NC(=S)NC2CCCCC2)cc1	aSyn UTR act -109
COc1ccc(-n2ncc3c(N(C)C4CCCCC4)ncnc32)cc1	none
Cc1cc(C)c2nc(NCCCNC(=S)NCCCN(C)C)c(C#N)cc2c1	none
COc1ccccc1NC(=O)C(=O)N/N=C(\C)CC(=O)Nc1ccc(OCc2ccccc2)cc1	aSyn UTR act -61.6
Cc1ccc(-n2ncc3c(SCC(=O)NNC(=O)c4ccco4)ncnc32)cc1	aSyn UTR act -105.6
COc1cccc(COc2cc3ccccc3nc2C)c1	aSyn UTR act -95.8
Cc1ccc(C(=O)Nc2nc3ccccc3n2CCN2CCCC2)cc1	aSyn UTR act -76
COc1ccc(-c2cn(Cc3ccc(C(=O)c4ccccc4)cc3)nn2)cc1	aSyn UTR act -161
O=C(c1ccc(CS(=O)Cc2ccccc2Cl)o1)N1CCN(C2CCCCC2)CC1 (configuration not stated)	aSyn UTR act -73.8
CCC(=O)NCCc1nc2cc(NC(=O)c3ccco3)ccc2n1C	aSyn UTR act -73
CCOc1cc(/C=C2/SC(=S)N(C)C2=O)ccc1Oc1ccc([N+](=O)[O-])cc1[N+](=O)[O-]	aSyn UTR act -62
O=C(N/N=C/c1ccsc1)c1c[nH]c2ccccc12	aSyn UTR act -126
CCCN1C(=O)S/C(=C/c2ccc(N3CCOCC3)o2)C1=O	aSyn UTR act -83
COc1cc(/C=C2/CCC/C(=C\c3cc(O)c(OC)c(Cl)c3)C2=O)cc(Cl)c1O	aSyn UTR act -143
Cn1c(SCC(=O)c2ccccc2)ncc(C(=O)Nc2ccccc2)c1=O	aSyn UTR act -67
CN=Cc1cc(-c2ccccc2)sc1O	aSyn UTR act -100
CCn1c(SC(C)C)nnc1-c1cc(-c2ccccc2)sc1N	aSyn UTR act -171
CSc1nnc(-c2cc3c(s2)-c2ccccc2CC3)o1	aSyn UTR act -169.5
CC1(C)Cc2c(sc3nc(-c4cccs4)n(N)c(=O)c23)CO1	aSyn UTR act -116
COC(=O)c1ccc(N=NN2CCCCC2)cc1	aSyn UTR act -102
C=CCNc1ncnc2c1cnn2-c1cccc(C)c1	aSyn UTR act -133
COc1ccccc1C(=O)COC(=O)/C=C/c1ccccc1	aSyn UTR act -69.0
CC1(C)Cc2nc3sc(C(=O)NCCCO)c(N)c3cc2CS1	aSyn UTR act -92.3
CC(=O)Nc1cc[n+](C(C)C(=O)c2ccc(Cl)cc2)cc1 (configuration not stated)	none
Cc1c(C)n(C)c2ccc(C(=O)NCCc3ccco3)cc12	aSyn UTR act -74.4
CC1CCCC(C)N1C(=O)CSc1nnc(-c2cccs2)o1 (configuration not stated)	aSyn UTR act -82
COc1ccccc1C(=O)n1nc(-c2ccccc2)nc1NCc1ccco1	aSyn UTR act -88
COc1ccc(NC(=O)CSc2nccn2Cc2ccco2)cc1	aSyn UTR act -96
CN(c1ccc(O)cc1)c1nc(-c2cccs2)cs1	aSyn UTR act -237.6
COc1cccc(/C=N/Nc2cc(-n3nc(C)cc3-c3ccccc3)ncn2)c1O	none
O=C(Nc1ccc2c(c1)OCCO2)c1cccc(Cl)c1	aSyn UTR act -225
CC1=C/C(=C\C=C(C#N)C#N)N(C)c2ccccc21	aSyn UTR act -102
O=C(NC(=O)c1ccccc1)Nc1ccccc1	none
COCC(=O)Nc1nc(-c2ccc([N+](=O)[O-])cc2)cs1	aSyn UTR act -70.3
O=C(/C=C/c1ccco1)c1ccccc1O	aSyn UTR act -65
Nc1nccc(-c2ccc(-n3cccc3)cc2)n1	aSyn UTR act -132
Cc1cc(NC(=O)c2ccco2)no1	aSyn UTR act -62
CCC(C)C(=O)Nc1nc2ccc(OC)cc2s1 (configuration not stated)	aSyn UTR act -166.9
COc1ccc2cc(C(=O)N(C)Cc3ccccc3)[nH]c2c1	aSyn UTR act -86
COc1ccccc1-c1noc(-c2cccnc2)n1	aSyn UTR act -112
Cc1ccccc1Nc1c(-c2ccccn2)nc2ccccn12	none
O=C(Nc1nnc(-c2ccccc2F)s1)c1cccnc1	aSyn UTR act -116
CCn1cnc2sc(C(=O)Oc3cccc(C)c3)c(C)c2c1=O	aSyn UTR act -66.6
Cc1ncoc1C(=O)Nc1ccc(Oc2ccccc2)cc1	aSyn UTR act -104.0
O=C1CCC(=O)N1CCCCCc1nc(-c2ccccc2)no1	aSyn UTR act -104
